Source: PubChem BioAssay (NMMLSC)
The list is not random: actives were taken first. Their share in the collection is about 3.5%.
Autofluor counter: counter-screen for toxin protease inhibitors: compound fluorescence. 360,000 tested, 3.1% active. compound autofluorescence counterscreen, microsphere flow cytometry; hits give high values. fluorescence intensity (concentration not given with the values); in the data active = fluorescence intensity above about 16000; inconclusive = no clear call, values can overlap the other calls
BoNT F protease: inhibitors of Botulinum neurotoxin F light chain protease; Multiplex microsphere protease cleavage assay, flow cytometry; inhibition, % at 10 µM; 360,000 tested, 0.22% active; in the data active = inhibition above about 35%, passing the limit was not always enough; inconclusive = no clear call, values can overlap the other calls
BoNT-A LC inh2: blocks Botulinum neurotoxin A light chain protease; multiplex microsphere protease substrate cleavage, flow cytometry; inhibition, % at 10 µM; 360,000 tested, 0.17% active
Anthrax LF inh2: inhibitors of Bacillus anthracis lethal factor protease | P15917 | multiplex microsphere protease cleavage assay, LF | inhibition, % at 10 µM | 360,000 tested, 0.12% active | AID 588501
Target sequence (P15917 whole entry, looked up): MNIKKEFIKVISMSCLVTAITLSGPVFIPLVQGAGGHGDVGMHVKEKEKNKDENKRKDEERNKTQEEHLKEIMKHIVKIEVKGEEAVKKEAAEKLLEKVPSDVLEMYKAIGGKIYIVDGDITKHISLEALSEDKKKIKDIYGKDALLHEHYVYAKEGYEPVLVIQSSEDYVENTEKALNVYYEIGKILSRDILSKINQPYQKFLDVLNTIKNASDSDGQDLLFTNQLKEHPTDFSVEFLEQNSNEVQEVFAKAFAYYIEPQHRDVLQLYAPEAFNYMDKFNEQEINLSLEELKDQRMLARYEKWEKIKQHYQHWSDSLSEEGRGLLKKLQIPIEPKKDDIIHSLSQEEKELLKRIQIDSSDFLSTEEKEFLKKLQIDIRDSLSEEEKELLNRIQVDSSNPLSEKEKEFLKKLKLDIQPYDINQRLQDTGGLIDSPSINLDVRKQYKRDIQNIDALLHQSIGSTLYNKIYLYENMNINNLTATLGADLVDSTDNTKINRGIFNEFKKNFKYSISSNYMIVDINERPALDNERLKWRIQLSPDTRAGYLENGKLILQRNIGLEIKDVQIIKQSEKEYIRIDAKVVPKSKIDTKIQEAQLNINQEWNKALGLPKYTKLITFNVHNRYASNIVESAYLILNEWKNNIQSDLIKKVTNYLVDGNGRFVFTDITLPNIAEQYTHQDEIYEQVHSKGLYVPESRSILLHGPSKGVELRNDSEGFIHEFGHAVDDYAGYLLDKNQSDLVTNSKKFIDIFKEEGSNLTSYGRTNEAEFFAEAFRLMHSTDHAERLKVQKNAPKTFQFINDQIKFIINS
A number is an active result; - = inactive; ? = inconclusive. Rule as the data show it, unless noted: active = inhibition above about 30%; inconclusive = no clear call, values can overlap the other calls; inactive = below that.

SMILES | Autofluor counter | BoNT F protease | BoNT-A LC inh2 | Anthrax LF inh2
COc1ccc(Cn2cc(CN3CC(N4CCCC4)CS3(=O)=O)nn2)cc1 (stereo not drawn) | - | - | - | -
Cc1ccc(C2(C)NC(=O)N(CC(=O)N(C)CC(=O)Nc3cccc4ccccc34)C2=O)cc1 (stereo not drawn) | ? | - | - | -
CC(C)Cc1ccc(-c2cc(=O)[nH][nH]2)cc1 | - | - | - | -
Cc1ccc(CSc2nc3ccncc3[nH]2)cc1 | - | - | - | -
CCCC(=O)N1CCN(c2ccc([N+](=O)[O-])c(NC(C)c3ccccc3)c2)CC1 (stereo not drawn) | 16602 | - | - | -
CSc1nnc(-c2sccc2OCc2ccccc2)n1C | 16539 | - | - | -
COc1ccc(NC(=O)c2oc3ccccc3c2NC(=O)C2CC2)cc1 | 20675 | - | - | -
O=C(NCCc1cn[nH]c1)c1ccc2oc(CCc3ccccc3)nc2c1 | - | - | - | -
COc1ccccc1Cc1noc(C(C)(C)NC(=O)c2ccccc2)n1 | 17677 | - | - | -
O=C(Nc1cccnc1)c1ccccc1F | - | - | - | -
CCSc1ccc(C(=O)Nc2cccc(C)n2)cc1[N+](=O)[O-] | - | - | - | -
Cc1ccc2nc(C3CCN(CC(=O)Nc4ccc5c(c4)OCCO5)CC3)[nH]c2c1 | 23511 | - | - | -
COc1ccc(CNC(=O)Nc2ccccc2)cc1 | - | - | - | -
Cc1nn(Cc2ccccc2)c(C)c1NC(=O)c1cc(-c2cccs2)on1 | 16449 | - | - | -
O=C(CSc1ncn[nH]1)Nc1ccc2c(c1)OCCO2 | 23582 | - | - | -
CCCCCn1c(SCC(=O)OCC)nc2cc(C(=O)N3CCC(C(N)=O)CC3)ccc2c1=O | 21996 | - | - | -
O=C(Nc1ccccc1C(=O)Nc1ccccc1C(=O)NCc1ccco1)c1ccco1 | - | - | - | -
CCOc1ccc2nc(N3CCOCC3)nc(C)c2c1 | - | - | - | -
CC(=O)c1c(C(C)=O)c(C)n(-c2ccc(C)c(NC(=O)c3ccccc3Cl)c2)c1C | 16183 | - | - | -
O=C1C2CC=CCC2C(=O)N1c1ccc(OCC(O)Cn2nnc3ccccc32)cc1 (stereo not drawn) | 25583 | - | - | -
Cc1ccc(SC(C)C(=O)Nc2ccncc2)cc1 (stereo not drawn) | 22693 | - | - | -
Cc1c(C(=O)N2CCc3ccccc32)oc2c1C(=O)CC(C)(C)C2 | 23325 | - | - | -
COc1ccc(CNC(=O)CN(Cc2ccc(Cl)cc2)S(=O)(=O)c2ccccc2)cc1 | 24986 | - | - | -
Cn1cccc1/C=C1\SC(=Nc2ccc(O)cc2)NC1=O | - | - | - | -
O=C(C1CCN(S(=O)(=O)N2CCOCC2)CC1)N1CCN(c2ccc(F)cc2)CC1 | - | - | - | -
SMILES | Autofluor counter | BoNT F protease | BoNT-A LC inh2 | Anthrax LF inh2
COc1ccc(OC)c(C(=O)c2coc3ccc(O)c(CN(C)C)c23)c1 | - | ? | - | -
CSc1ccccc1NC(=O)CSCc1ccc(Br)cc1 | 16464 | - | - | -
O=C(/C=C/NCc1cccnc1)c1ccc(Br)cc1 | - | ? | - | -
Cc1ccc(C(=O)Nc2c3c(nn2C(C)(C)C)CS(=O)(=O)C3)cc1C | 20652 | - | - | -
CC1CCc2cc(F)ccc2N1C(=O)CSc1nnc(-c2cccs2)n1C (stereo not drawn) | 23587 | - | ? | -
O=C(Nc1ccc(C(F)(F)F)cc1)c1cccnc1N1CCOCC1 | 21885 | - | ? | -
C=C(C)Cn1c(=O)c2c(nc3n2CCN3c2cccc(Cl)c2C)n(C)c1=O | - | - | - | -
Cc1nc([N+](=O)[O-])c(Sc2nc3ccccc3[nH]2)n1Cc1ccccc1 | - | - | - | -
Cc1nn(-c2ccccc2)c(C)c1/C=N/NC(=O)c1ccccc1O | - | 88.4 | - | -
COc1ccc(NC(=O)c2ccc(=O)[nH]c2)cc1S(=O)(=O)N1CCOCC1 | - | - | - | -
COc1ccccc1/C=C/C1=NC(=C\C=C/c2ccccc2)/C(=O)O1 | - | 58 | - | -
Cc1nc(-n2ncc(C#N)c2N)c2c3c(sc2n1)CCC3 | 22751 | - | - | -
COC(=O)c1cc(Cl)c(NC(=O)c2cc(OC)c(OC)c(OC)c2)cc1OC | 21669 | - | - | -
Brc1ccc(CNCc2cccs2)cc1 | - | - | - | -
N=c1c(S(=O)(=O)c2ccc(Cl)cc2)cc2c(=O)n3ccccc3nc2n1CCN1CCOCC1 | 21495 | - | - | -
COc1cc2[nH]cc(C(=O)NCc3ccccc3)c(=O)c2cc1OC | - | - | - | -
Cc1cc(C(N)=O)c2cc(Br)ccc2n1 | 20846 | - | - | -
COc1ccc(Sc2nc(-c3ccccn3)ncc2OC)cc1 | - | - | - | -
O=C(Oc1nsnc1N1CCOCC1)c1ccccc1 | - | - | - | -
O=C1CCN(Cc2ccccc2)S(=O)(=O)c2c(F)cc(F)cc21 | - | - | - | -
CC(=O)c1ccc(S(=O)(=O)N(C)CC(=O)Nc2ccc(C)cc2)cc1 | - | - | - | -
CN(C)CCCNCCCNC(=O)c1ccncc1 | 21704 | - | - | -
Cc1ccc(-n2nc(C(=O)O)cc2-c2ccc(Cl)cc2)cc1 | - | - | - | -
Cc1cc(Cl)ccc1C(=O)C1CCCN(C(=O)c2cnn(C(C)C)c2)C1 (stereo not drawn) | - | - | - | -
Cn1c(Cc2ccccc2)nnc1SCC(=O)Nc1ccc(N2CCOCC2)cc1 | - | - | - | -
SMILES | Autofluor counter | BoNT F protease | BoNT-A LC inh2 | Anthrax LF inh2
O=c1c2ccccc2nc(-c2ccccc2)n1CCCN1CCOCC1 | 16595 | - | - | -
O=C1c2cccc(NCCNCCO)c2C(=O)c2cccc(NCCNCCO)c21 | - | - | - | -
COc1ccc(C2CC(=O)c3c(C)nc(N4CCN(c5ccccc5)CC4)nc3C2)cc1 (stereo not drawn) | - | - | - | -
COc1c(F)c(F)c(C(=O)O)c(Nc2ccc(C)cc2)c1F | 22057 | - | - | -
CCCNc1c(N)n(-c2ccccc2)c(=O)[nH]c1=O | 21763 | - | ? | -
COC(=O)CC1(c2ccccc2)C(=O)c2ccccc2C1=O | 16568 | - | ? | -
Cc1nc2ncnn2c(C)c1CCC(=O)N1CCOCC1 | 22539 | - | - | -
C[C@H](CO)N1C[C@H](C)[C@@H](CN(C)C(=O)NC2CCCCC2)Oc2c(NC(=O)c3ccncc3)cccc2C1=O | - | - | - | -
O=C(CNC1CCCCCC1)Nc1ccccc1N1CCCCC1 | - | - | - | -
CCN1CCN(C(C)CCc2ccccc2)CC1 (stereo not drawn) | - | - | - | -
CN1CC=C2C(C#N)=C(N)C(C#N)(C#N)[C@H](c3ccoc3)[C@H]2C1 | - | - | - | -
O=C(c1ccc(Cn2cc(Br)cn2)cc1)N1CCN(c2ccccc2)CC1 | 23168 | - | - | -
CCN(CC)CCCCOc1ccccc1OC | 20460 | - | - | -
COc1ccc(CNc2nc3ccccc3n2CCN2CCCCC2)c(OC)c1 | - | - | - | -
